Reference: PubChem BioAssay AID771 (SRMLSC, 2007)
Screen size: about 3,300 compounds; about 55 (2%) were called active.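 How the source made its calls: active means growth inhibition above 90%, meaning viable cell count by imaging cut by more than 90% versus vehicle controls; inactive means growth inhibition below 90%.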 Shown is part of a subset that was picked to be rich in actives.

Test: HT29 colon tumor cell growth inhibition, primary screen, imaging, high content imaging, 48 h, CellTiter-Glo (AID 771);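 on condensed nuclei: condensed means Hoechst nuclear area under control median minus 1.5 SD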
Settings: HCS imaging cell count, at 10 µM, stronger effect = higher value; for condensed nuclei: measured here: percent cells with condensed nuclei
[1] = measured here: ATP CellTiter-Glo viability inhibition

Row | Structure (SMILES) | growth inhibition | growth inhibition [1] [%] | condensed nuclei [%]
1 | C=CCNc1nc(N2CCOCC2)c(C#N)c2c1CN(C)CC2 | -13.1% (inactive) | -3.95 | 0.96
2 | CCOC(=O)C1=C(C)NC(SCC(=O)Nc2nc(C)cs2)=C(C#N)C1c1cccs1 (configuration not stated) | 95.4% (active) | 77.6 | 11.1
3 | COc1cc(-c2nn3c(-c4cccnc4)nnc3s2)cc(OC)c1OC | -10.1% (inactive) | -33.4 | 3
4 | Cc1cccc(-n2ncc3c(NCc4ccco4)ncnc32)c1 | 90.8% (active) | 68.2 | 5.66
5 | CCCOC(=O)CSC1=C(C#N)C(c2ccc3c(c2)OCO3)CC(=O)N1 (configuration not stated) | 75.6% (inactive) | 56.6 | 7.29
6 | C=CCn1c(N)c(C(=O)Nc2ccccc2)c2nc3ccccc3nc21 | 90.9% (active) | 90.8 | 18.1
7 | Cc1ccc(C(=O)CSC2=C(C#N)C(c3ccco3)C3=C(CCCC3=O)N2)cc1 (configuration not stated) | 86% (inactive) | 77.7 | 6.33
8 | Cc1ccc2[nH]c3c(NCCN4CCOCC4)ncnc3c2c1 | 45.8% (inactive) | 24.8 | 3.45
9 | CCOC(=O)c1[nH]c2ccc(F)cc2c1N=C(C)N(CC)CC | -6.13% (inactive) | -22.6 | 2.07
10 | CCOC(=O)C1=C(c2ccccc2)NC(SCC(=O)Nc2ccccc2C)=C(C#N)C1c1ccco1 (configuration not stated) | 91% (active) | 75.3 | 11
11 | CNCCCC1c2ccccc2C=Cc2ccccc21 | 98% (active) |  | 25
12 | Fc1ccccc1-c1nc(NCCCN2CCOCC2)c2ccccc2n1 | 40% (inactive) | 34.1 | 7.24
13 | O=c1c(C=NCCCn2ccnc2)c(-c2ccccc2)[nH]n1-c1nc2ccccc2s1 | 1.39% (inactive) | 1.73 | 3.29
14 | COc1cccc(C2/C(=C(/O)c3cnn(-c4ccccc4)c3C)C(=O)C(=O)N2CCN(C)C)c1 (configuration not stated) | 51.1% (inactive) | -8.25 | 1.69
15 | CCN1CCN(c2nc3c(C)cccn3c(=O)c2/C=C(\C#N)S(=O)(=O)c2ccccc2)CC1 | 9.15% (inactive) | 7.42 | 2.58
16 | COC(=O)c1[nH]c2cc(OC)ccc2c1NC(=O)CN1CCC(C(N)=O)CC1 | 49.4% (inactive) | -5.92 | 2.82
17 | C=CCn1c(N)c(C(=O)OC(C)(C)C)c2nc3ccccc3nc21 | 56.4% (inactive) | 24.8 | 2.73
18 | Cc1ccc2[nH]c3c(N4CCOCC4)ncnc3c2c1 | 42.1% (inactive) | 15.8 | 0.48
19 | C=CC(O)Cc1c(C)n[nH]c1C (configuration not stated) | -31.7% (inactive) | 7.27 | 2.84
20 | N#CC12CCCCC1CC1CCCCC1(C#N)N2Cc1cccnc1 (configuration not stated) | 20.9% (inactive) | -2.93 | 2.55
21 | c1ccc(CN2CCN(c3ncnc4c3[nH]c3ccccc34)CC2)cc1 | 89.4% (inactive) | 57.3 | 10.8
22 | COc1cccc(-c2nc(N3CCN(Cc4ccccc4)CC3)c3ccccc3n2)c1O | -8.14% (inactive) | 0.87 | 2.41
23 | CCOC(=O)CSC1=C(C#N)C(c2ccc3c(c2)OCO3)CC(=O)N1 (configuration not stated) | 90.1% (active) | 66.1 | 12.2

Row | Structure (SMILES) | growth inhibition | growth inhibition [1] [%] | condensed nuclei [%]
24 | CCN(CC)c1ccc2cc(C(=O)Nc3ccccn3)c(=O)oc2c1 | -58.4% (inactive) | -2.93 | 2.18
25 | CCn1nnc(C(=O)O)c1C(=O)O | -4.1% (inactive) | -5.53 | 2.3
26 | CC1(C)Cc2c(c(-c3ccccc3)[nH]c(=O)c2C#N)CS1 | 40.9% (inactive) | 27.6 | 3.57
27 | CC(C)Cc1[nH]c(=O)c(C#N)c2c1COC(C)(C)C2 | -9.54% (inactive) | 6.82 | 1.96
28 | N#CC1=C(SCC(=O)c2ccc(Cl)cc2)NC2=C(C(=O)CCC2)C1c1ccco1 (configuration not stated) | 92.8% (active) | 78.2 | 7.89
29 | COC(=O)c1cc(Br)c(=O)n(CCc2ccc(F)cc2)c1 | 43.4% (inactive) | 17.2 | 1.12
30 | Cn1c(=NCC(O)COc2ccccc2)sc2ccccc21 (configuration not stated) | 25.5% (inactive) | -13.5 | 3.63
31 | CCCCCNC(=O)c1c(N)n(/N=C/c2ccco2)c2nc3ccccc3nc12 | 44.5% (inactive) | 5.72 | 0.77
32 | CCCCCCc1cc2cc(-c3nnc(-c4ccccc4O)o3)c(=O)oc2cc1O | 4.58% (inactive) | 3.73 | 3.18
33 | CC(NCCc1ccc(O)cc1)C(O)c1ccc(O)cc1 (configuration not stated) | -16.3% (inactive) |  | 2.5
34 | COc1cc2nc(-c3ccccc3)nc(N3CCCC3)c2cc1OC | 27.7% (inactive) | 3.73 | 2.25
35 | CCCOc1ccc(/C(O)=C2/C(=O)C(=O)N(CCN3CCOCC3)C2c2ccccc2)cc1 (configuration not stated) | 6.6% (inactive) | -7.42 | 3.56
36 | N#CC1=C(SCC(=O)c2ccc(Br)cc2)NC2=C(C(=O)CCC2)C1c1ccco1 (configuration not stated) | 68.9% (inactive) | 54.1 | 7.14
37 | Fc1ccc2[nH]c3c(N4CCN(Cc5ccc6c(c5)OCO6)CC4)ncnc3c2c1 | 97.9% (active) | 92.8 | 29
38 | Cc1cc(=O)oc(C)c1C(=O)N[C@@H]1CCCCNC1=O | -26.2% (inactive) | -3.89 | 2.68
39 | CCC1CC2(C)NC(=O)c3c(sc4c3CC(C)(C)OC4)N2C1=O (configuration not stated) | -1.91% (inactive) | -5.72 | 0.79
40 | CN(C)CCCN1c2ccccc2CCc2ccccc21 | -27.8% (inactive) |  | 2.51
41 | COc1cccc(N2CCN(c3ncnc4c3[nH]c3ccccc34)CC2C)c1 (configuration not stated) | 89.8% (inactive) | 62.2 | 5.36
42 | CCOC(=O)c1c(-c2cccs2)csc1NC(=O)CCCC(=O)O | 5.6% (inactive) | 4.31 | 1.96
43 | Clc1ccc(-n2ncc3c(NCc4ccccn4)ncnc32)cc1 | 38.1% (inactive) | 0.14 | 3.3
44 | N#CC1=C(N)NC(SCc2ccc(Cl)cc2)=C(C#N)C12CCCCC2 | 79.6% (inactive) | 70.5 | 17.1
45 | COc1ccc(/C(O)=C2\C(=O)C(=O)N(c3cc(C)on3)C2c2cccc(OC)c2OC)cc1C (configuration not stated) | 37.5% (inactive) | -6.66 | 2.33
